KB-V1 cytotox – kills drug-selected multidrug resistant KB-V1 cells. Potency, µM (series often up to 46.1 µM), hits mostly cytotoxic. KB-V1 MDR cells viability, CellTiter-Glo, 72 h. 400,000 tested, 3.4% active; note: potency is the fitted concentration of half-maximal effect; nearly all actives have a fitted effect of over 60% in size
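Cytotoxicity toward P-gp-expressing KB-V1 cells was determined as loss of CellTiter-Glo luminescence after 72 h at 37 degrees C. Compounds were tested in quantitative HTS format across a concentration range, with curves fitted to normalized data.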
PI4K2A inh – blocks human PI4K2A kinase activity. Q9BTU6. purified PI4K2A, ADP-Glo luminescence, 1 h; stronger effect = lower value. activity change, negative = inhibition, % at 76.9 µM. 420,000 tested, 0.13% active. AID 1346378; in the data active = activity change below about -50%; inconclusive = mostly about -30% to -49%;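 note: -100% = wells without enzyme as full effect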
Target sequence (Q9BTU6 whole entry, looked up): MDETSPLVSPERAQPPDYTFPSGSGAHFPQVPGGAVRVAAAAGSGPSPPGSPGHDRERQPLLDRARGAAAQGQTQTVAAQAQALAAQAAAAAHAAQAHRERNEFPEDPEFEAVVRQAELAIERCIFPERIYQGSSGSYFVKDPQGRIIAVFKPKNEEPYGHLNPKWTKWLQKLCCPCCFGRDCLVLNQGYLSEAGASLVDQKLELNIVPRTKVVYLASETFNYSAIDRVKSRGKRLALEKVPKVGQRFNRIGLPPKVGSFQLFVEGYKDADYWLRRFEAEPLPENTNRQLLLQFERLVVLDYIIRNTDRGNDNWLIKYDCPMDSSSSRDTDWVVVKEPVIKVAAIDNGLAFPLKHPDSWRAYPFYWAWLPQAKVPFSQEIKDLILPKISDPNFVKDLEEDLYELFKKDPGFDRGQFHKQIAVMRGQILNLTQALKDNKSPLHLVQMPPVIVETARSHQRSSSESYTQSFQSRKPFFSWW
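Compounds are screened against recombinant PI4K2A using PI as substrate and ATP, the latter dispensed at 300 microM. Reactions run one hour at ambient temperature before ADP-Glo detection; full inhibition defined by wells lacking enzyme.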
KB-3-1 cytotox – kills parental KB-3-1 adenocarcinoma cells | 400,000 tested, 1.4% active | KB-3-1 viability, CellTiter-Glo ATP luminescence, 72 h | Potency, µM (top dose mostly 46.1 µM), hits mostly cytotoxic; note: potency is the fitted concentration of half-maximal effect; nearly all actives have a fitted effect of over 60% in size
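Screening of KB-3-1 cells (DMEM, 10% FBS, phenol-red free) ran from lowest to highest compound concentration; after 72 h at 37 °C viability was read luminescently and curves fitted.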
Nrf2 block – Nrf2 pathway inhibition | A549 ARE-Fluc reporter, luciferase luminescence, 18-24 h | AID 504444 | 360,000 tested, 2.1% active | Potency, µM (top dose mostly 46 µM), for the others: at the highest dose activity change, negative = inhibition, hits mostly inhibitors; note: potency is the fitted concentration of half-maximal effect; nearly all actives have a fitted effect of over 60% in size
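Quantitative HTS in A549 cells stably bearing an antioxidant response element-firefly luciferase construct. Inhibition of Nrf2-driven transcription was scored by luminescence after 18-24 h of compound exposure at 37 °C.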
Giardia kill – Giardia lamblia killing | 340,000 tested, 0.15% active | AID 540267 | Giardia lamblia trophozoite viability | activity change, % at 7.66 µM, hits read low; in the data active = activity change below about -80%; inconclusive = between about -30% and that limit;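 note: parasites exposed to compound for two days anaerobically before the ATP read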
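Giardia lamblia trophozoites (100 cells/well) were incubated with compounds for 48 h at 37 deg C under anaerobic conditions. Viability was read as ATP content by one-step luminescence after 15-30 min at room temperature.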
A549 viability – kills or reduces viability of A549 cells in Nrf2 counter-screen; A549 ARE-Fluc cells, CellTiter-Fluor viability, 18-24 h; Potency, µM (series often up to 46 µM), for the others: top-dose activity change, negative = cytotoxicity, actives largely listed as inhibitors; 390,000 tested, 0.16% active; note: potency is the fitted concentration of half-maximal effect
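A549 ARE-Fluc cells in 5% FBS OPTI-MEM, 5000 cells/well, rested 2 h then exposed to compounds in concentration-response for 18-24 h at 37 °C. Viability by CellTiter-Fluor fluorescence (Ex 405/Em 525) after 30 min; luciferase luminescence (BugLite, 15 min, RT) read afterwards.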
Numbers without * were called inactive; i = inactive; ? = inconclusive; nt = no result shown; ! = a repeat was not active. In the library only some 5.7% were active in any assay of this set; here they are far more common. Unless noted, calls come from the whole dose curve; as a rule, active = well fitted curve in the direction sought with a large enough effect; inconclusive = small, poorly fitted or top-dose-only effect, or another doubt; inactive = no such curve, though single readings can be large; an effect the other way counts as inactive or inconclusive. Unless noted, % is set by controls: 0 for no effect and ±100 for the full control effect.

SMILES | KB-V1 cytotox | PI4K2A inh | KB-3-1 cytotox | Nrf2 block | Giardia kill | A549 viability
CSCCC(c1nnnn1-c1c(C)cccc1C)N1CCC(n2c(=O)[nH]c3ccccc32)CC1 (stereo not given) | i | 8 | i | nt | nt | nt
C[C@]12CC[C@H]3[C@@H](CCC4=CC(=O)CC[C@@H]43)[C@@H]1CC[C@@H]2O | 2.3µM* | 2 | 10µM* | -13% | 0 | 0%
O=C(CNC(=O)c1ccc(Cl)cc1)Nc1ccc(Br)cc1C(=O)c1ccccc1 | ? | -14 | i | ? | 15 | -3%
CSCc1nnc2n1-c1ccc(Cl)cc1C(c1ccccc1)=NC2 | 16µM* | -2 | ? | -12% | -7 | -8%
CC(O)(CS(=O)(=O)c1ccccc1)C(=O)Nc1cccc(C(F)(F)F)c1 (stereo not given) | 21µM* | 3 | i | 9% | -15 | -2%
Cc1ccc(-n2ncc(C(=O)N3CCN(c4ccc(Cl)cc4)CC3)c2C2CCN(C(=O)OC(C)(C)C)CC2)c(C)c1 | i | -1 | i | 15µM* | nt | -28%
COc1ccc(CCNC(=O)N2c3ccccc3Sc3ccccc32)cc1 | ? | 12 | ? | 16µM* | 0 | ?
CCOC(=O)[C@]12Cc3cc(C)ccc3[C@H]1N(Cc1ccccc1)C(=O)c1cc(OC)ccc12 | 9.2µM* | -5 | 18µM* | nt | nt | nt
COc1cccc(C(=O)Nc2ccc3nc(SCC(=O)N(C)c4ccccc4)sc3c2)c1 | ? | -7 | ? | ? | nt | -18%
CC[C@]1(O)CC[C@H]2[C@@H]3CCC4=CCCC[C@@H]4[C@H]3CC[C@@]21C | nt | 2 | nt | nt | nt | nt
CNC(=O)O/N=C/C(C)(C)S(C)=O (stereo not given) | i | nt | i | nt | nt | nt
COc1ccc(NC(=O)c2cn(CCC#N)nc2-c2cccc([N+](=O)[O-])c2)cc1 | i | 2 | i | -9% | -12 | 0%
CCN(c1ccc(C(O)(C(=O)OC)C(F)(F)F)cc1)S(=O)(=O)c1ccc(C)cc1 (stereo not given) | ? | 1 | i | nt | 0 | 0%
C[C@H](CN1CCOCC1)C(C(=O)N1CCCC1)(c1ccccc1)c1ccccc1 | nt | i | nt | nt | nt | nt
CCOc1cc2c(cc1OCC)-n1cccc1C(c1ccc(OC)c(OC)c1)NC2 (stereo not given) | i | -4 | i | -13% | -5 | 4%
O=C(Nc1ccon1)c1cccn(Cc2cccc([N+](=O)[O-])c2)c1=O | i | -6 | i | nt | nt | 7%
CCOC(=O)[C@]12Cc3cc(N(C)C)ccc3[C@H]1N(Cc1ccccc1)C(=O)c1ccccc12 | ? | 1 | ? | ? | 4 | -18%
COCCNC(=O)N1[C@H]2CC[C@@H]1C(C(=O)OC)=C(c1ccc(-c3ccccc3)c(F)c1)C2 | i | 5 | i | 18µM* | 2 | -3%
CN(C(=O)CSc1nc2ccc(NC(=O)COc3ccc(Cl)cc3)cc2s1)c1ccccc1 | 21µM* | 0 | ? | 15µM* | nt | -18%
Cc1cc(-c2nc3ncccc3o2)ccc1NC(=O)c1ccccc1Br | i | -7 | ? | ? | nt | -24%
CCCC12CN3CCN(C1)CC(CCC)(C3)C2=O | i | 1 | i | -6% | 2 | 0%
COc1cc(C2c3cc4c(c(O)c3CC3COC(=O)C32)OCO4)cc(OC)c1OC (stereo not given) | 0.18µM*! | -2 | 0.0082µM*! | ? | -14 | ?
CCC(C(N)=O)N1CCCC1=O (stereo not given) | nt | 0 | nt | nt | nt | nt
COC(=O)C1=C(c2ccc(-c3ccccc3)c(F)c2)C[C@@H]2CC[C@H]1N2C(=O)NCC1CC1 | ? | 3 | ? | 13µM* | 3 | ?
C=CCC1([C@H](C)CCC)C(=O)NC(=O)NC1=O | nt | i | nt | nt | nt | nt
SMILES | KB-V1 cytotox | PI4K2A inh | KB-3-1 cytotox | Nrf2 block | Giardia kill | A549 viability
COc1ccc(OCC(=O)N2CCN(Cc3nc4cc([N+](=O)[O-])ccc4n3C)CC2)cc1 | i | 0 | i | 23µM* | 1 | -20%
O=C1CN=C(c2ccccc2)c2cc(Cl)ccc2N1Cc1ccc(Cl)cc1 | 15µM* | 0 | ? | -11% | nt | 11%
COc1ccc(C2NCc3ccc4c(c3-n3cccc32)OCO4)cc1O (stereo not given) | ? | -2 | 1.3µM* | nt | 6 | 10%
CCCN(CCC)C(=O)Cc1c(-c2ccc(Cl)cc2)nc2ccc(Cl)cn12 | nt | -2 | nt | nt | nt | nt
N#Cc1ccccc1Cn1cc(C(=O)c2ccccc2F)c2ccccc21 | 2.3µM* | 4 | i | ? | 5 | 3%
ClCCCN1CCN(c2cccc(Cl)c2)CC1 | nt | -4 | nt | nt | nt | nt
COc1ccc(C(c2nnnn2Cc2ccccc2)N2CCC(n3c(=O)[nH]c4ccccc43)CC2)cc1 (stereo not given) | ? | 1 | ? | nt | nt | nt
Oc1ccc2[nH]cc(CCCCN3CC=C(c4ccccc4)CC3)c2c1 | nt | 0 | nt | nt | nt | nt
COC(=O)C1=C(c2ccc(F)cc2OCc2ccccc2)C[C@@H]2CC[C@H]1N2C(=O)NCCCc1ccccc1 | ? | -2 | i | 16µM* | 1 | -17%
COCC(=O)N(c1c(C)cccc1C)C(C)C(=O)OC (stereo not given) | nt | -3 | nt | nt | nt | nt
CCCC12CN3CC(CCC)(CN(C1)C3c1ccccn1)C2=O (stereo not given) | 2.6µM*! | 0 | i | 23% | -3 | -2%
Cc1cc(NC(=O)CCl)no1 | ? | -9 | ? | 16µM* | -7 | ?
O=P(O)(O)c1ccccc1OCCOCCOCCOCCOc1ccccc1P(=O)(O)O | i | -5 | i | ? | -6 | 3%
CNCC(O)c1cc(OCc2ccccc2)c(OCc2ccccc2)cc1F (stereo not given) | 18µM* | -2 | ? | ? | -5 | 8%
COC(=O)C1=C(c2ccc(OC)c(OC)c2)C[C@@H]2CC[C@H]1N2C(=O)NCCOc1ccccc1 | i | 6 | i | 1% | 16 | -1%
O=C(CCCCl)c1ccc(F)cc1 | nt | -6 | nt | nt | nt | nt
CC1(C)C(C(=O)N2CCN(c3ccc(Cl)cc3)CC2)C1(C)C | i | 0 | i | -20% | -15 | -3%
CN(C)S(=O)(=O)c1ccc(C(=O)NNc2nc(-c3ccccc3)c3cc(Br)ccc3n2)cc1 | ? | 61 | i | 13µM* | -1 | -20%

High-throughput results as filed in PubChem BioAssay.
